Reference: PubChem BioAssay
The source made the active and inactive calls.

Key:
[1] = molecular target: Albumin (Bos taurus) (UniProt P02769); test: bovine serum albumin binders on microarray, profiling panel, artefact control for SMM control protein annotation, biochemical, small-molecule microarray, Alexa647 label, 635/667 nm fluorescence (AID 1118); conditions: BSA-A647 binding, fluorescence 635 nm, higher = more signal;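 also: score merges 667 nm emission intensity and signal-to-noise per printed compound spot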
Chain of Albumin (Bos taurus) (P02769 whole entry, looked up): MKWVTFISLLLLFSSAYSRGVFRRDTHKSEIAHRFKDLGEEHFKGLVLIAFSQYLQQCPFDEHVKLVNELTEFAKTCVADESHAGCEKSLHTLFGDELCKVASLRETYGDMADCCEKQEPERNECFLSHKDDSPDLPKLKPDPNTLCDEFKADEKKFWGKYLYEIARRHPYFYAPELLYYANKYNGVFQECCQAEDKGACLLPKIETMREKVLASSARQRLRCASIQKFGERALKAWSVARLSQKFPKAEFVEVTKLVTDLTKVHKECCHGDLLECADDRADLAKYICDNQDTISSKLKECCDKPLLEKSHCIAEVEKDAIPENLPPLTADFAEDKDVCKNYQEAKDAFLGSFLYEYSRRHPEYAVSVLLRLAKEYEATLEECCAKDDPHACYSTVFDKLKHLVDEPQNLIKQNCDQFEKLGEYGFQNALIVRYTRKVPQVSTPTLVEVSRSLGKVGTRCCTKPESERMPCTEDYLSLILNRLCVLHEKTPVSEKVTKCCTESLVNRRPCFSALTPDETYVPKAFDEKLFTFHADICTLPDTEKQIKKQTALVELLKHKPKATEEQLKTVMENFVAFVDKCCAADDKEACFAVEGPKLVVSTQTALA

[2] = small-molecule microarray binders of probe aXIP, primary screen, biochemical, NeuroSMM set, 635/667 nm fluorescence (AID 1119); conditions: higher = more signal, called active from +8 up or from −8 down;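 also: probe is the protein aXip251-270 applied at 1 µg/mL to compound-printed slides; binding of probe to printed compounds measured as 667 nm fluorescence plus signal to noise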
[3] = small-molecule binders of probe aNOTCH3, primary screen, biochemical, small-molecule microarray, 635/667 nm fluorescence (AID 1120); conditions: higher = more signal;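 also: probe is a biotin-tagged antibody raised against NOTCH3 rather than NOTCH3 protein; score merges spot fluorescence near 667 nm with spot signal to noise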
[4] = small-molecule binders of probe aNOTCH2, primary screen, biochemical, small-molecule microarray, 635/667 nm fluorescence (AID 1121); conditions: higher = more signal;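 also: score merges feature fluorescence read at 667 nm with its signal to noise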
[5] = molecular target: Carbonic anhydrase 2 (Homo sapiens) (UniProt P00918); test: CAII small-molecule binders, profiling panel, biochemical, small-molecule microarray, Alexa647-labelled CAII (AID 1122); conditions: CAII-A647 binding fluorescence, higher = more signal
[6] = COS7 lysate on small-molecule microarray, probe aHis, 635 nm (AID 1123); conditions: COS7 cell lysate, fluorescence, higher = more signal;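 also: z-score combines 667nm fluorescence intensity with signal-to-noise per printed compound spot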
[7] = compound binding in COS7 lysate, probe aLAP1, primary screen, cell lysate, small-molecule microarray (AID 1124); conditions: probe aLAP1, fluorescence, higher = more signal;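 also: lysate comes from COS7 cells expressing LAP1 and is applied at 0.3 µg/mL; score merges spot fluorescence near 667 nm with signal-to-noise over triplicate slides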
[8] = test system: Sam68 (KHDRBS1); test: Sam68 small-molecule binders, primary screen, biochemical, small-molecule microarray, 635 nm fluorescence (AID 1125); conditions: small-molecule microarray binding, higher = more signal;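 also: score merges 667 nm channel intensity with signal to noise over triplicate slides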
[9] = test system: Chordin-like protein 2 (CHRDL2); test: CHRDL2 small-molecule binders, primary screen, biochemical, small-molecule microarray, 635 nm fluorescence (AID 1126); conditions: small-molecule microarray binding, fluorescence 635 nm; higher = more signal;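 also: printed compound slides probed with Chrdl2 protein at 4 µg/mL for 1 h at 4 C; score merges 667 nm emission intensity with signal to noise over three replicate slides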
[10] = molecular target: Concanavalin-A (Canavalia ensiformis) (UniProt P02866); test: ConA small-molecule binders, primary screen, artefact control for SMM control protein annotation, biochemical, small-molecule microarray, Alexa647 label, 635 nm (AID 1127); conditions: ConA-A647 binding fluorescence, higher = more signal;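 also: z combines 667 nm emission intensity with signal-to-noise across three replicate slides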
Chain of Concanavalin-A (Canavalia ensiformis) (P02866 whole entry, looked up): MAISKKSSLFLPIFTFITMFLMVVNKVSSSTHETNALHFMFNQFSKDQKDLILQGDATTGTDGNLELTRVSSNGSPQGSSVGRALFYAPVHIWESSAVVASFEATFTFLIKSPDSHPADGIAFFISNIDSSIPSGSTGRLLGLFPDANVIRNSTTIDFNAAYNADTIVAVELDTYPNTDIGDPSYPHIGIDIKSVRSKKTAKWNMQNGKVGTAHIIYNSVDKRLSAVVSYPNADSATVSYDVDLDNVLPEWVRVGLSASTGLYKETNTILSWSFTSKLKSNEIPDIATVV

Row | SMILES | composite z-score [1] | composite Z-score [2] | composite z-score [3] | composite z-score [4] | composite z-score [5] | composite z-score [6] | composite z-score [7] | composite z-score [8] | composite z-score [9] | composite z-score [10]
1 | CC(C)CNC(=O)[C@@H]1c2ccccc2C(=O)N(C2Cc3ccccc3C2)[C@H]1c1ccc(CO)cc1 | -0.191 | -0.577 (inactive) | -0.219 | -0.0984 | 0.687 | 0.284 | 1.45 | 0.547 | -0.0902 | 0.378
2 | CCCCNC(=O)c1ccc(C#C[Si](C)(C)C)c(OC(C)=O)c1 | -0.175 | 0.378 (inactive) | -0.0328 | -0.154 | -0.14 | 0.353 | 0.0462 | 0.469 | 0.782 | 0.0668
3 | COc1cc2c(cc1O)C(C1CC1)N(Cc1ccc([N+](=O)[O-])o1)CC2 (stereo not given) | 0.959 | 0.676 (inactive) | 0.0159 | -0.0826 | 0.717 | 1.42 | 1.03 | 0.835 | -0.465 | 0.934
4 | C=CCC(OC(C)=O)[C@@H]1[C@@H](N(Cc2cccc3ccccc23)C(=O)c2ccc(-c3ccccc3)cc2)c2cc(OCCCO)ccc2N1C(=O)c1ccc2ccccc2n1 (stereo not given in full) | 0.192 | -0.0401 (inactive) | 0.119 | -0.0639 | 0.0528 | 0.181 | 0.649 | 0.464 | 0.41 | -0.288
5 | CC(C)CNC(=O)[C@@H]1c2ccccc2C(=O)N(Cc2ccccc2)[C@H]1c1ccc(CO)cc1 | -0.159 | -0.318 (inactive) | -0.394 | -0.122 | 0.83 | 1.63 | 1.35 | 0.293 | -1.1 | -0.102
6 | CN(C)CCCC[C@@H]1NC(=O)[C@@H]2C[C@H](C(=O)NCCCCCCNC(=O)CS)[C@H](c3cccc(OCCO)c3)N2C1=O | -0.361 | 0.303 (inactive) | -0.213 | -0.0649 | 0.48 | 0.95 | 0.312 | 0.555 | 0.402 | 0.658
7 | COCCOC(=O)N1C(=O)[C@@]2(c3cc(C#CC4(O)CCCCCC4)ccc31)[C@H](c1ccccc1OCCO)N1[C@H](c3ccccc3)[C@H](c3ccccc3)OC(=O)[C@H]1[C@@H]2C(=O)N1CCCCCCC1 | 0.187 | 0.961 (inactive) | 1.07 | 0.513 | 0.497 | 2.16 | 0.364 | 1.29 | 0.905 | 0.992
8 | COc1cc2c(cc1O)C(c1ccc(CN3CCCC3)cc1)N(Cc1ccc([N+](=O)[O-])o1)CC2 (stereo not given) | 0.847 | 0.27 (inactive) | 0.0469 | -0.0959 | 0.91 | 0.542 | 0.774 | -0.768 | -0.881 | 0.387
9 | O=C1O[C@H](c2ccccc2)[C@H](c2ccccc2)N2[C@H]1[C@@H](C(=O)N1CCN(c3ncccn3)CC1)[C@]1(C(=O)Nc3ccccc31)[C@H]2c1ccc(O)cc1 | 0.753 | 0.56 (inactive) | -0.0932 | -0.0438 | 0.672 | 2.48 | 0.445 | 1.29 | -0.0771 | 1.16
10 | COC(=O)C1=CC(CCCO)=CC(c2ccc(CN3CCCC3)cc2)N(Cc2sc3ccccc3c2Cl)C=C1C(=O)OC (stereo not given) | 1.05 | 3.3 (inactive) | 0.734 | 0.157 | 0.788 | 2.95 | 0.926 | 1.3 | 0.153 | 1.21
11 | COC(=O)[C@@]1(Cc2ccc(OC)cc2)[C@@H]2[C@@H](CC(=O)[C@H]2CC(=O)C(=O)N2CCCC2)CN1C(=O)c1ccccc1 | 0.979 | -0.766 (inactive) | 1.75 | 1 | 0.856 | 3.45 | 0.921 | 1.09 | 0.251 | 1.18
12 | COCCOC(=O)N1C(=O)[C@@]2(c3cc(C#CCC(C(=O)OC)C(=O)OC)ccc31)[C@H](C(=O)N1CCCCCCC1)[C@H]1C(=O)O[C@H](c3ccccc3)[C@H](c3ccccc3)N1[C@@H]2c1ccccc1OCCO | 0.847 | 0.269 (inactive) | 1.91 | 0.689 | 0.761 | 3.14 | 1.16 | 1.29 | 1.44 | 1.06
13 | CCOC(=O)C[C@H]1[C@H](OC(=O)c2ccc(-c3ccccc3)cc2)[C@@H](NC(=O)CC(C)C)c2cc(OCCCO)ccc2N1C(=O)Cc1ccc(OC)cc1 | 0.593 | -0.244 (inactive) | 0.0582 | 0.0426 | -0.0667 | 0.179 | 0.39 | 0.309 | -0.213 | -0.286
14 | CCCCCCCCCCC(O)C1C=CC2C(=O)N(C)C(=O)C2N1N1CCCCC1 (stereo not given) | -0.377 | -0.0231 (inactive) | -0.256 | -0.135 | -0.284 | 0.879 | 0.582 | -0.555 | -2.31 | -1.13
15 | O=C1C2C=CC(C(O)c3ccc([N+](=O)[O-])cc3)N(Nc3ccccc3)C2C(=O)N1c1ccccc1 (stereo not given) | 0.822 | -0.0589 (inactive) | 0.261 | -0.0591 | 0.77 | 1.42 | -0.163 | 0.594 | -0.225 | 0.49
16 | CC(C)C[C@@H]1NC(=O)C([C@@H](C)OCc2ccccc2)NC(=O)[C@@]23C(=O)N[C@@H](Cc4ccccc4)C2[C@H](C)[C@@]2(C)O[C@H]2C3/C=C/CC/C=C/CNC1=O (stereo not given in full) | 0.438 | -0.0807 (inactive) | -0.0647 | -0.128 | 0.469 | 0.73 | 0.184 | 1.34 | 0.554 | 0.329

Row | SMILES | composite z-score [1] | composite Z-score [2] | composite z-score [3] | composite z-score [4] | composite z-score [5] | composite z-score [6] | composite z-score [7] | composite z-score [8] | composite z-score [9] | composite z-score [10]
17 | C=CCC(OC(C)=O)[C@@H]1[C@@H](N(Cc2cc3ccccc3o2)C(=O)Cc2ccc(OC)cc2)c2cc(OCCCO)ccc2N1C(=O)Cc1ccc2ccccc2c1 (stereo not given in full) | 0.402 | -0.374 (inactive) | -0.0391 | -0.0424 | -0.061 | 0.491 | -0.185 | -0.235 | -0.563 | 0.3
18 | COCCCNC(=O)[C@@H]1c2ccccc2C(=O)N(C2CCCCC2)[C@H]1c1ccc(CO)cc1 | -0.527 | -1.17 (inactive) | -0.27 | -0.106 | 0.471 | 1.08 | 0.0117 | -0.724 | -1.23 | -0.247
19 | CN(C)CCCCNC(=O)[C@H]1C[C@H]2C(=O)N[C@@H](Cc3ccccc3)C(=O)N2[C@H]1c1cccc(OCCO)c1 | -0.598 | -0.162 (inactive) | -0.199 | -0.117 | 0.627 | -0.185 | -0.507 | -1.16 | 0.739 | 0.696
20 | COC(=O)[C@@]1(CCC(=O)OC(C)(C)C)N=C(c2ccc(OCCCO)cc2)O[C@H]1c1ccccc1CN=[N+]=[N-] | -0.0515 | 0.69 (inactive) | -0.0984 | -0.0786 | 0.743 | 1.41 | 0.348 | -0.126 | -0.141 | 0.855
21 | C[C@H]1C2[C@H](Cc3ccccc3)NC(=O)[C@]23C(=O)NCC(=O)N2CCC[C@H]2C(=O)NC/C=C\C/C=C/C3[C@@H]2O[C@]12C (stereo not given in full) | -0.674 | -0.403 (inactive) | 0.155 | -0.176 | 0.718 | -0.981 | -0.632 | -0.158 | 0.486 | -0.351
22 | COCCOC(=O)N1C(=O)[C@@]2(c3cc(C#Cc4ccc(OC)cc4)ccc31)[C@H](C(=O)N1CCCCCCC1)[C@H]1C(=O)O[C@H](c3ccccc3)[C@H](c3ccccc3)N1[C@@H]2c1ccccc1OCCO | 0.768 | 4.24 (inactive) | 1.49 | 0.793 | 0.472 | 3 | 1.3 | 1.3 | 1.21 | 0.893
23 | CCC(CC)C(O)C1C=CC2C(=O)N(C)C(=O)C2N1N1CCCCC1 (stereo not given) | 0.999 | -0.175 (inactive) | 0.499 | 0.0477 | 0.755 | 2.5 | 0.502 | 1.31 | 0.0277 | 1.13
24 | O=C1C2C=CC(C(O)c3cccc(O)c3)N(Nc3ccccc3F)C2C(=O)N1c1ccccc1 (stereo not given) | 0.92 | -0.539 (inactive) | 0.025 | -0.141 | 0.756 | -0.0811 | -0.841 | 0.664 | -0.406 | 0.0597
25 | O=C(NCC(F)(F)F)[C@@H]1c2ccccc2C(=O)N(CC23CC4CC(CC(C4)C2)C3)[C@H]1c1ccc(CO)cc1 | 0.15 | 0.251 (inactive) | 0.0981 | -0.147 | 0.25 | 0.699 | 0.622 | 1.27 | 0.162 | 0.734
26 | C=CCC(OC(C)=O)[C@@H]1[C@@H](N(Cc2cccc3ccccc23)C(=O)c2ccc(C)cc2)c2cc(OCCCO)ccc2N1C(=O)c1ccc2ccccc2n1 (stereo not given in full) | 0.526 | -0.104 (inactive) | 0.366 | 0.0239 | 0.246 | 0.72 | 0.158 | 0.478 | 0.618 | -0.202
27 | CC(=O)c1ccc(C(O)C2C=CC3C(=O)NC(=O)C3N2Nc2ccc(Cl)cc2Cl)cc1 (stereo not given) | 0.843 | 0.0186 (inactive) | -0.0151 | -0.0097 | 0.759 | 2.15 | -0.227 | -0.0077 | 0.0823 | -0.185
28 | C=CCNC(=O)[C@H]1[C@@H]2C(=O)O[C@@H](c3ccccc3)[C@@H](c3ccccc3)N2[C@@H](c2ccc(O)cc2)[C@]12C(=O)Nc1ccc(C#CC3=CCCCC3)cc12 | 0.135 | -0.121 (inactive) | -0.119 | 0.23 | 0.416 | 1.52 | 0.573 | 1.11 | 0.62 | 1.12
29 | CC(C)C[C@@H]1NC(=O)[C@H]2C[C@@H](C(=O)NCCCCCCNC(=O)CS)[C@@H](c3ccc(O)cc3)N2C1=O | 0.291 | 0.741 (inactive) | -0.0581 | 0.0018 | 0.665 | 1.73 | 0.0905 | 1.3 | 0.986 | 1.11
30 | COCCOC(=O)N1C(=O)[C@@]2(c3cc(C#CC4=CCCCC4)ccc31)[C@H](C(=O)N1CCc3cc(OC)c(OC)cc3C1)[C@H]1C(=O)O[C@H](c3ccccc3)[C@H](c3ccccc3)N1[C@@H]2c1ccc(O)cc1 | 0.482 | 0.334 (inactive) | 0.285 | 0.307 | 0.267 | 1.32 | 0.858 | 1.1 | 0.463 | 1.19
31 | NC(=O)NCC#Cc1ccc2c(c1)[C@]1(C(=O)N2)[C@H](C(=O)Nc2nc3ccccc3s2)[C@H]2C(=O)O[C@H](c3ccccc3)[C@H](c3ccccc3)N2[C@@H]1c1ccc(OCCO)cc1 | 0.0054 | 0.367 (inactive) | -0.0956 | -0.238 | 0.136 | 0.408 | 0.109 | -0.137 | -0.258 | 0.318
32 | C=CC[C@]1(C(=O)NCCCOC)N=C(c2ccc(OCCCO)cc2)O[C@H]1c1ccccc1 | 0.812 | -0.397 (inactive) | 0.0522 | -0.131 | 0.783 | 2.66 | 0.648 | 1.07 | -1.08 | 0.335
